High-throughput results: PubChem, National Center for Advancing Translational Sciences (NCATS)
A selection: hits, their analogues and other compounds. The true share with any hit is near 8%.
SW480 rerep: induces DNA re-replication in SW480 colon adenocarcinoma cells | SW480 DNA re-replication, Hoechst DNA content imaging, 48 h | Potency, µM (highest dose often 46.1 µM), without a hit: top-dose re-replication activation, actives largely listed as activators | actives 1.8% (n = 340,000); note: % of control where 0% means no effect; nearly all actives have a fitted effect of over 55% in size
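Hoechst fluorescence of nuclei (405 nm excitation, 500-530 nm emission) measured by plate-scanning imager after 48 hr compound exposure at 37 C; re-replication scored as increased number of nuclei with elevated intensity.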
MCF10A rereplic: DNA re-replication induction in MCF 10a cells | Potency, µM (series often up to 46.1 µM), without a hit: at the highest dose activity, positive = re-replication, hits mostly activators | MCF 10A DNA re-replication, Hoechst nuclear intensity, 48 h | actives 2.9% (n = 350,000); note: % of control where 0% means no effect; nearly all actives have a fitted effect of over 50% in size
HT1080 IDH1KD tx: HT-1080 IDH1 knockdown cell toxicity (counter line). HT-1080 IDH1 knockdown viability, ATP luminescence, 48 h. Potency, µM (doses to about 46.1 µM), for inactives: top-dose activity, negative = toxicity, most hits filed as cytotoxic. actives 2% (n = 360,000);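 note: 0% = DMSO wells and -100% = cell-free medium wells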
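Knockdown cells (IDH1KD HT-1080) received compounds 2 h after plating at 750 cells/well and were kept 48 h at 37 °C in 5% FBS RPMI. A CellTiter-Glo luminescence read gave % activity for curve fitting.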
HT1080NT lethal: kills 2HG-producing HT-1080-NT fibrosarcoma cells. HT-1080-NT fibrosarcoma viability, CellTiter-Glo ATP luminescence, 48 h. Potency, µM (titrated, usually from 46.1 µM), inactives show at the highest dose activity, negative = less viability, hits mostly cytotoxic. actives 1.6% (n = 360,000). AID 686970;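 note: NT is the 2HG producing partner of a matched IDH1 knockdown line; 0% = DMSO-treated cells and -100% = media-only wells without cells; nearly all actives have a fitted effect of over 55% in size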
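Viability of the 2HG-overproducing fibrosarcoma line after 48 hours of compound exposure at 37 degrees C was determined by luminescence with CellTiter-Glo, and concentration-effect curves were then fitted and categorized.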
KB-3-1 cytotox: KB-3-1 parental cell cytotoxicity | KB-3-1 viability, CellTiter-Glo ATP luminescence, 72 h | actives 1.4% (n = 400,000) | Potency, µM (titrated, usually from 46.1 µM), most hits filed as cytotoxic | AID 1347075; note: % is set by controls: 0 for no effect and ±100 for the full control effect; nearly all actives have a fitted effect of over 60% in size
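KB-3-1 cells, DMEM (no phenol red) + 10% FBS; compound by pin transfer, 72 h, 37 °C. Readout: CellTiter-Glo luminescence after 10 min. Data normalized, curve-fitted.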
KB-V1 MDR tox: KB-V1 MDR subline cytotoxicity; KB-V1 MDR cells viability, CellTiter-Glo, 72 h; Potency, µM (series often up to 46.1 µM), actives largely listed as cytotoxic; actives 3.4% (n = 400,000); AID 1347076; note: % is set by controls: 0 for no effect and ±100 for the full control effect; nearly all actives have a fitted effect of over 60% in size
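Cells of the MDR subline KB-V1 are plated, dosed with compound at multiple concentrations, and incubated 72 h at 37 degrees C; CellTiter-Glo is then added and luminescence read after 10 min.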
The depositor's hits bear a star; i = inactive; ? = inconclusive; / = no result given; [ ] = remark or other dose. Calls come from the whole dose curve; as a rule, active = well fitted curve in the direction sought with a large enough effect; inconclusive = small, poorly fitted or top-dose-only effect, or another doubt; inactive = no such curve, though single readings can be large; an effect the other way counts as inactive or inconclusive. Potency is the fitted concentration of half-maximal effect.

SMILES | SW480 rerep | MCF10A rereplic | HT1080 IDH1KD tx | HT1080NT lethal | KB-3-1 cytotox | KB-V1 MDR tox
CCOc1ccc(C(c2c(O)cc(C)n(Cc3ccco3)c2=O)N2CCCCC2)cc1 (centres undefined) | / | / | / | / | i | i
Cc1nc(SCC(=O)Nc2ccc(S(=O)(=O)N3CCOCC3)cc2)c2c(C)c(C)sc2n1 | -6.0% | ? | ? | -8.8% | 5.8µM* | i
COc1cccc(N2CC(O)=C(c3nc4ccccc4c(=O)[nH]3)C2=N)c1 | -6.0% | -1.0% | ? | 1.26µM* | 4.61µM* | ?
O=C(NC1CCCCC1)C(c1cccc2ccccc12)n1c(=O)c(-c2cc3ccccc3[nH]2)nc2ccccc21 (centres undefined) | / | / | 18.4µM* | 20.6µM* | i | i
O=C(CC1N=C2c3ccccc3N=C(SCC(=O)Nc3ccccc3F)N2C1=O)NCc1ccc2c(c1)OCO2 (centres undefined) | / | / | / | / | i | i
Cc1ccc(NC(=O)C2CCN(C(=O)c3cnn(-c4ccccc4)c3-n3cccc3)CC2)cc1C | / | / | / | / | i | i
CN(NC(=O)c1cccc(Cl)c1)c1nc(-c2ccccc2)nnc1C(F)(F)F | ? | ? | -24.9% | -20.9% | 23.1µM* | ?
NC(=O)/C=C/C(=O)Nc1ccc(Cl)cc1 | 17.7% | 14.6µM* | ? | -1.8% | i | i
Cc1nn(Cc2ccccc2)c(C)c1NC(=O)CCCn1nc(C)c([N+](=O)[O-])c1C | 15.4% | 20.8% | 0.7% | -1.6% | i | 23.1µM*
COc1ccc(-c2coc3c(C(=O)NCCN(C)C)cccc23)c(C)c1 | / | / | 16.4µM* | 25.9µM* | ? | i
CCCNC(=O)c1c(NC(=O)c2ccccc2)sc2c1CCC(C(C)(C)C)C2 (centres undefined) | / | / | / | / | i | i
Cn1nnnc1Sc1ncnc2scc(Br)c12 | 4.61µM* | 3.66µM* | / | / | i | i
CN(CC(=O)NC1CCN(Cc2ccccc2)CC1)S(=O)(=O)c1ccc(Cl)cc1 | 3.2% | 0.1% | 1.5% | 4.3% | i | i
COc1ccccc1-c1cc(C(=O)N/N=C\c2cnn(C)c2C)c2ccccc2n1 | 0.6% | ? | -4.6% | -7.2% | i | ?
Cc1cc(C)cc(NS(=O)(=O)c2ccc(-c3cnc(C4CC4)o3)cc2)c1 | -11.7% | ? | 0.651µM* | 1.3µM* | 1.16µM* | 4.11µM*
C=CCc1ccccc1OCC(O)CN1CCN(c2ccc(OC)cc2)CC1 (centres undefined) | 2.7% | 16.2% | 3.3% | -0.3% | i | i
C[C@@]12C(=O)Nc3ccccc3C(=O)N1[C@H]1c3cc(Br)ccc3OC[C@@H]1[C@@H]2c1ccccc1 | ? | 3.26µM* | 5.8µM* | ? | ? | i
Cc1ccccc1-n1ncc2c(SCC(=O)N3c4ccccc4CC3C)ncnc21 (centres undefined) | ? | 10.3% | ? | ? | i | 9.2µM*
COc1ccccc1OCC(=O)N1CCCC(Nc2ccc(C)c(C)c2)C1 (centres undefined) | 10.1% | ? | -13.5% | -11.9% | / | /
COc1cccc(C2C3=C(CC(C)(C)CC3=O)Nc3cc4c(cc32)OCO4)c1 (centres undefined) | 14.0% | ? | -4.4% | -4.4% | i | ?
CCCCOC(=O)c1ccc(OC(=O)c2sc3ncn(Cc4cccc(F)c4)c(=O)c3c2C)cc1 | / | / | / | / | i | i
NNC(=O)c1[nH]c2ccc([N+](=O)[O-])cc2c1-c1ccccc1 | ? | ? | 3.66µM* | ? | ? | i
CCC1CCCCN1S(=O)(=O)c1ccc(NC(=O)c2cccnc2)cc1 (centres undefined) | -4.6% | -1.2% | -7.0% | -1.9% | i | i
CC1(C)CC(=O)N(Cc2ccccc2)C(=O)C1 | 9.2µM* | -0.3% | 12.1% | 14.2% | i | i
O=C1C(=O)c2c(C(=O)c3ccccc3)coc2-c2ccccc21 | ? | 20.6µM* | ? | -0.4% | ? | 20.6µM*
SMILES | SW480 rerep | MCF10A rereplic | HT1080 IDH1KD tx | HT1080NT lethal | KB-3-1 cytotox | KB-V1 MDR tox
C/C(=N\NC(=S)Nc1ccc(F)cc1)C1CC1 | 1.5% | 3.1% | 11.2µM* | 8.91µM* | i | i
COc1cccc(NC(=O)Cn2c(=O)n(CCCC(=O)NCc3ccc4c(c3)OCO4)c(=O)c3ccccc32)c1 | / | / | / | / | i | ?
CCN1C(=O)c2ccccc2S(=O)c2ccc(C(=O)N3CCN(c4ccc(F)cc4)CC3)cc21 (centres undefined) | / | / | / | / | ? | i
CCN(CC)CCNC(=O)c1sc2nc(C)cc(C)c2c1-n1cccc1 | / | / | / | / | i | i
CCC(=O)c1ccccc1OCCCN1CCC(Cc2ccccc2)CC1 | 29.4% | 1.5% | ? | 18.4µM* | ? | ?
Cc1cc2c(cc1S(=O)(=O)N(CCO)Cc1ccccc1)OCC(=O)N2 | / | / | / | / | i | ?
Cc1cc(C)cc(-n2c(SCC(=O)Nc3ccccc3F)nc3c(oc4ccccc43)c2=O)c1 | / | / | / | / | i | i
CN1CCN(c2ccc(CNS(=O)(=O)c3ccccc3)cc2)CC1 | ? | ? | 7.0% | 11.3% | ? | i
CN1CCN(C(=S)c2ccc(-c3cc(Cl)ccc3Cl)o2)CC1 | 6.7% | -3.0% | -3.8% | -9.9% | i | i
Cc1ccc2oc(-c3cccc(NC(=O)c4sc5c([N+](=O)[O-])cccc5c4Cl)c3)nc2c1 | / | / | / | / | i | i
COc1cc(-c2nc(Cn3nnc(C(=O)Nc4ccccc4C)c3C)c(C)o2)cc(OC)c1OC | / | / | / | / | i | i
Nc1c(S(=O)(=O)c2ccccc2)c2nc3ccccc3nc2n1/N=C/c1cccc(O)c1 | 7.2% | 0.92µM* | -2.6%[9.24 µM] | -30.0% | ? | ?
COC(=O)c1ccc(CNC(=O)c2nc(Cn3nc(C)c(Br)c3C)no2)cc1 | / | / | / | / | i | ?
COc1ccc2c(Sc3ccccc3)c(C(=O)NCc3ccc(OC(C)C)cc3)[nH]c2c1 | / | / | / | / | i | i
CCCCSc1nc(C)cc(SCC(=O)N/N=C/c2cccc(OC)c2O)n1 | 14.1% | 3.7% | ? | ? | ? | i
COCCOC(=O)c1[nH]c2c(c1C)C(=O)CC(c1ccc(F)cc1)C2 (centres undefined) | ? | ? | 23.1µM* | ? | 7.31µM* | ?
CCOc1ccc(-n2ccnc2SCC(=O)N2CCCc3ccccc32)cc1 | -0.8% | -4.4% | -4.7% | -4.5% | i | 11.6µM*
O=C(Nc1ccc(S(=O)(=O)N2CCCCCC2)cc1)c1cc(=O)c2ccccc2o1 | / | / | / | / | i | i
CC(=O)c1cc(NC(=O)c2ccccc2)c(=O)oc1C | 0.0% | ? | ? | 5.7% | i | i
